Measured values: PubChem BioAssay
Calls of active or inactive are those of the source.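 Rule for the calls, unless noted: active = compound raises insulin release from rat beta cells at 5 mM glucose, no numeric limit stated; inactive = the rest.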

Tests used:
[1] = Wnt pathway potentiators raising nuclear beta-catenin – imaging, WNT3A-conditioned medium, mouse C2C12, NPC library, primary screen (AID 1117326; in the data active = nuclear beta-catenin stimulation mostly above about 4.2%, no sharp cut-off; inactive = mostly below about 10%; note: reference of the scale not given here); details: stronger effect = higher value
[2] = stimulators of insulin release from INS-1E, primary screen, cell-based, 5 mM glucose, NPC library (AID 1117329); details: rat INS-1E insulin secretion, at 10 µM, stronger effect = higher value; note: reference of the scale not given here
[3] = growth inhibition of GSK3B-pretreated HCT116 cells – cell-based, CellTiter-Glo, 0.2 to 20 µM (AID 1117336;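 active = compounds lowering colon cancer cell viability after pretreatment blocking the GSK3B kinase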); details: HCT116 viability after GSK3B inhibitor, at 20 µM, stronger effect = higher value
[4] = inhibition of endothelial tube formation, primary screen, imaging, VEGF stimulated, CD31 staining, tube area, NPC library (AID 1117340;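 active = compound that reduces growth-factor-driven endothelial tube area in a mixed cell culture, no cutoff stated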); details: VEGF-stimulated ADSC/ECFC co-culture, at 10 µM, stronger effect = higher value
[5] = GLP1 release stimulators, primary, NCI-H716, NPC library (AID 1117341;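 active = compound raises GLP1 secretion from the human gut endocrine cells, with no numeric limit stated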; note: reference of the scale not given here); details: NCI-H716 cells, at 10 µM, stronger effect = higher value
[6] = HCT116 colon cancer cell growth inhibition, primary screen, CellTiter-Glo luminescence, NPC library (AID 1117342;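 active = compounds that lower survival of HCT116 colon cancer cells in the luminescence readout, no numeric limit stated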); details: at 20 µM (top of the series)
[7] = reduced SW480 viability measured with CellTiter-Glo, NPC library, primary (AID 1117343;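 active = compounds that lower viability of the colon cancer cells in the luminescence readout, with no numeric limit stated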); details: CellTiter-Glo luminescence; at 20 µM (top of the series)
[8] = NPC library primary testing for decreased DLD-1 cell viability via CellTiter-Glo (AID 1117346;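 active = compounds that lower survival of DLD-1 colon cancer cells in the luminescence readout, no cutoff given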); details: DLD-1 viability, CellTiter-Glo luminescence; at 20 µM (top of the series)

O=C(N/N=C/c1ccccc1O)c1ccncc1
inactive: nuclear beta-catenin stimulation ([1]; at 10 µM) 32.2% | insulin secretion stimulation [2] -1.6% | GLP1 secretion stimulation [5] 2.1%
active: viability decrease [3] 94.3% | tube area decrease [4] 86.7% | inhibition of viability [6] 88.7% | viability decrease (inhibition) [7] 106% | viability decrease (inhibition) [8] 57.8%
11.1%: nuclear beta-catenin stimulation ([1]; stimulation, at 2 µM)

CC(C)=CCC1C(=O)N(c2ccccc2)N(c2ccccc2)C1=O
inactive: nuclear beta-catenin stimulation ([1]; at 10 µM) -0.3% | insulin secretion stimulation [2] -1.2% | viability decrease [3] 45.1% | tube area decrease [4] 8.8% | GLP1 secretion stimulation [5] -1.5% | inhibition of viability [6] -4.6% | viability decrease (inhibition) [8] 26.2%
0.3%: nuclear beta-catenin stimulation ([1]; stimulation, at 2 µM)
active: viability decrease (inhibition) [7] 78.1%

Cn1c(=O)c2[nH]c(Br)nc2n(C)c1=O
inactive: nuclear beta-catenin stimulation ([1]; at 10 µM) 0.6% | insulin secretion stimulation [2] 0.9% | viability decrease [3] 2.55% | tube area decrease [4] 10.2% | GLP1 secretion stimulation [5] 1.1% | inhibition of viability [6] -3.7% | viability decrease (inhibition) [7] -17.4% | viability decrease (inhibition) [8] -0.15%
2%: nuclear beta-catenin stimulation ([1]; stimulation, at 2 µM)

O=C(CCC1CCN(Cc2ccccc2)CC1)c1ccc2c(c1)NCCCC2
3.5%: nuclear beta-catenin stimulation ([1]; stimulation, at 2 µM)
active: viability decrease [3] 53.5% | inhibition of viability [6] 81.9% | viability decrease (inhibition) [7] 93.9% | viability decrease (inhibition) [8] 62.1%
inactive: nuclear beta-catenin stimulation ([1]; at 10 µM) 3.2% | insulin secretion stimulation [2] 4.2% | tube area decrease [4] 12.9% | GLP1 secretion stimulation [5] 4.3%

C[C@@H](N)C(=O)O
0%: nuclear beta-catenin stimulation ([1]; stimulation, at 2 µM)
inactive: nuclear beta-catenin stimulation ([1]; at 10 µM) 1.4% | insulin secretion stimulation [2] -2.7% | viability decrease [3] 9% | tube area decrease [4] 15.4% | GLP1 secretion stimulation [5] 5.9% | inhibition of viability [6] 11.2% | viability decrease (inhibition) [7] 44.4% | viability decrease (inhibition) [8] 20.8%

C[C@@H](O)[C@H]1C(=O)N2C(C(=O)O)=C(S[C@@H]3CN[C@H](CNS(N)(=O)=O)C3)[C@H](C)[C@H]12
inactive: nuclear beta-catenin stimulation ([1]; at 10 µM) 2.9% | insulin secretion stimulation [2] -0.6% | viability decrease [3] 14% | tube area decrease [4] -14% | GLP1 secretion stimulation [5] 0.3% | inhibition of viability [6] 25.7% | viability decrease (inhibition) [7] 3.1% | viability decrease (inhibition) [8] -20.9%
3%: nuclear beta-catenin stimulation ([1]; stimulation, at 2 µM)

Cc1c(I)c(=O)n(-c2ccccc2)n1C
inactive: nuclear beta-catenin stimulation ([1]; at 10 µM) -0.6% | insulin secretion stimulation [2] 0.4% | viability decrease [3] -4.55% | tube area decrease [4] 1.2% | GLP1 secretion stimulation [5] 0.6% | inhibition of viability [6] -8.9% | viability decrease (inhibition) [7] 26.3% | viability decrease (inhibition) [8] 33.4%
0.4%: nuclear beta-catenin stimulation ([1]; stimulation, at 2 µM)

NC(=O)CC[C@@H]1NC(=O)[C@H](Cc2ccccc2)NC(=O)[C@H](Cc2ccc(O)cc2)NC(=O)CCSSC[C@@H](C(=O)N2CCC[C@H]2C(=O)N[C@@H](CCCN=C(N)N)C(=O)NCC(N)=O)NC(=O)[C@H](CC(N)=O)NC1=O
-1.2%: nuclear beta-catenin stimulation ([1]; stimulation, at 2 µM)
inactive: nuclear beta-catenin stimulation ([1]; at 10 µM) -0.6% | insulin secretion stimulation [2] 0.8% | viability decrease [3] 8.4% | tube area decrease [4] 3.9% | GLP1 secretion stimulation [5] 2.4% | inhibition of viability [6] 1% | viability decrease (inhibition) [7] 1.3% | viability decrease (inhibition) [8] -0.2%

CCOC(=O)[C@@H](N)CS
inactive: nuclear beta-catenin stimulation ([1]; at 10 µM) -2% | insulin secretion stimulation [2] 2.3% | viability decrease [3] -17.1% | tube area decrease [4] 2.3% | inhibition of viability [6] -5.6% | viability decrease (inhibition) [7] 34.7% | viability decrease (inhibition) [8] 4.2%
-1%: nuclear beta-catenin stimulation ([1]; stimulation, at 2 µM)
active: GLP1 secretion stimulation [5] 21%

Cc1nc(C2CCCCC2)c(-c2ccc(S(N)(=O)=O)c(F)c2)o1
4.1%: nuclear beta-catenin stimulation ([1]; stimulation, at 2 µM)
inactive: nuclear beta-catenin stimulation ([1]; at 10 µM) 2.5% | insulin secretion stimulation [2] 1.4% | viability decrease [3] 21% | tube area decrease [4] 24% | GLP1 secretion stimulation [5] 1.8% | inhibition of viability [6] -0.63% | viability decrease (inhibition) [7] 6.3% | viability decrease (inhibition) [8] 3.1%

CC(C=CC1=C(C)CCCC1(C)C)=CC=CC(C)=CC(=O)Oc1c(C)c(C)c2c(c1C)CC[C@@](C)(CCC[C@H](C)CCC[C@H](C)CCCC(C)C)O2
inactive: nuclear beta-catenin stimulation ([1]; at 10 µM) 2.1% | insulin secretion stimulation [2] 2.9% | viability decrease [3] 2.5% | tube area decrease [4] -4.2% | GLP1 secretion stimulation [5] 2.3% | inhibition of viability [6] 32.1% | viability decrease (inhibition) [7] -36.9% | viability decrease (inhibition) [8] 4%
2.2%: nuclear beta-catenin stimulation ([1]; stimulation, at 2 µM)

COC(=O)c1cccnc1
inactive: nuclear beta-catenin stimulation ([1]; at 10 µM) 1% | insulin secretion stimulation [2] -1.6% | viability decrease [3] -2.7% | tube area decrease [4] -14.2% | GLP1 secretion stimulation [5] 1.1% | inhibition of viability [6] -7.2% | viability decrease (inhibition) [7] 17.2% | viability decrease (inhibition) [8] 1.25%
1.1%: nuclear beta-catenin stimulation ([1]; stimulation, at 2 µM)

Nc1ncnc2c1ncn2CCOCP(=O)(O)O
0.1%: nuclear beta-catenin stimulation ([1]; stimulation, at 2 µM)
inactive: nuclear beta-catenin stimulation ([1]; at 10 µM) -0.6% | insulin secretion stimulation [2] -2% | viability decrease [3] -1.45% | tube area decrease [4] 11.2% | GLP1 secretion stimulation [5] 4% | inhibition of viability [6] -1.5% | viability decrease (inhibition) [7] 27.9% | viability decrease (inhibition) [8] 6.8%

O=C(O)c1ccccc1Nc1cc(Cl)ccc1C(=O)O
inactive: nuclear beta-catenin stimulation ([1]; at 10 µM) 2% | insulin secretion stimulation [2] 0.5% | viability decrease [3] 2.4% | tube area decrease [4] -18.4% | GLP1 secretion stimulation [5] 0.1% | inhibition of viability [6] -1.2% | viability decrease (inhibition) [7] -23.2% | viability decrease (inhibition) [8] -18.7%
-1.8%: nuclear beta-catenin stimulation ([1]; stimulation, at 2 µM)

CC1(C)OC[C@@H](COC(=O)CCc2ccc(OC[C@@H](O)CNCCNC(=O)N3CCOCC3)cc2)O1
1.1%: nuclear beta-catenin stimulation ([1]; stimulation, at 2 µM)
inactive: nuclear beta-catenin stimulation ([1]; at 10 µM) 0.8% | insulin secretion stimulation [2] 4% | viability decrease [3] -3.9% | tube area decrease [4] -22.2% | GLP1 secretion stimulation [5] 0.6% | inhibition of viability [6] 8% | viability decrease (inhibition) [7] 33.8% | viability decrease (inhibition) [8] 44%
